# Luc counter: Counterscreen for Luciferase (Kinase-Glo TM) Inhibition; Luciferin 4-monooxygenase (Photuris pensylvanica), Q27757; Kinase-Glo luciferase, ATP luminescence, 8 min; Potency, µM (series often up to 38.3 µM), most hits filed as inhibitors; 0.28% of 200,000 active; further: nearly all actives have a fitted effect of over 60% in size
#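 Substrate mix (final 50 mM imidazole pH 7.2, 50 mM KCl, 7 mM MgCl2, 10 uM ATP, 0.01% Tween 20, 0.05% BSA) plus pin-tool compound, then Kinase-Glo detection mix; 8 min ambient, luminescence read.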
# ELG1 genotoxic: qHTS screen for small molecules that induce genotoxicity in human embryonic kidney (HEK293T) cells expressing luciferase-tagged ELG1; HEK293T ELG1-luciferase reporter, luminescence, 16 h; Potency, µM (top dose mostly 46 µM), hits mostly activators; 1.3% of 330,000 active; AID 504466, 2011; further: nearly all actives have a fitted effect of over 60% in size
#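 Genotoxic stress is detected as increased luminescence from luciferase-tagged ELG1 in HEK293T cells, measured with ONE-Glo after a 16 hr treatment at 37 °C.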
# FLuc counter: qHTS profiling assay for firefly luciferase inhibitor/activator using purifed enzyme and Km concentrations of substrates (counterscreen for miR-21 project); Luciferin 4-monooxygenase (Photinus pyralis), P08659; purified FLuc, Km substrates, luminescence inhibition; Potency, µM (top dose mostly 57.5 µM), actives largely listed as inhibitors; 6.9% of 360,000 active; AID 588342, 2011; further: nearly all actives have a fitted effect of over 55% in size
# Target sequence (P08659 whole entry, looked up): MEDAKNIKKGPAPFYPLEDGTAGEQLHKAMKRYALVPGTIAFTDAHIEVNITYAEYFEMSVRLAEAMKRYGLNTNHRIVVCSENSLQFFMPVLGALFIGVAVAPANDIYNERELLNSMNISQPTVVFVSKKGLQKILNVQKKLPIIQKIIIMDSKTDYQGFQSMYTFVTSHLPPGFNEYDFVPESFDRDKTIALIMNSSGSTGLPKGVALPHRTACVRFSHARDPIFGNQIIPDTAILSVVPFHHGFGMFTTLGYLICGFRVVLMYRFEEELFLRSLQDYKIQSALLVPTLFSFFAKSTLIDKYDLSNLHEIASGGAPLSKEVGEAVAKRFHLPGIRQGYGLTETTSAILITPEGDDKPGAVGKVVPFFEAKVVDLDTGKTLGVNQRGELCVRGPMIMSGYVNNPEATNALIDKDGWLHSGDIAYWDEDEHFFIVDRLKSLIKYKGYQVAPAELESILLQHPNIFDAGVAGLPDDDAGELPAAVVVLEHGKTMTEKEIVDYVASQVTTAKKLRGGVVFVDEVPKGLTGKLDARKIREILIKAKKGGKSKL
#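 Biochemical qHTS of compounds, final roughly 60 µM downward over six points, against 10 nM purified firefly luciferase using Km concentrations of substrates (10 uM D-luciferin, 10 uM ATP) in Tris acetate pH 7.5 buffer; luminescence output.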
# Rab9 prom act: qHTS Assay for Rab9 Promoter Activators | Huh7 Rab9 promoter-luciferase reporter, luminescence, 24 h | Potency, µM (doses to about 9.22 µM), hits mostly activators | 2.8% of 320,000 active; further: nearly all actives have a fitted effect of over 60% in size
#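 Cell-based reporter: Huh7 stable for Rab9 promoter-driven luciferase, plated in reduced-serum medium with 10% FBS at 1500 cells/well, compound-treated 24 h at 37 °C, luminescence read after 10 min reagent.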
# SMN2 splice enh: qHTS Assay for Enhancers of SMN2 Splice Variant Expression; 2.8% of 210,000 active; HEK293 SMN2-luciferase splicing reporter, luminescence, 30-36 h; AID 1458, 2008; Potency, µM (top dose mostly 46.1 µM), usual class: activators; further: nearly all actives have a fitted effect of over 55% in size
#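 HEK293 cells carry an SMN2 […]–luciferase reporter in which exon 7 inclusion puts luciferase in frame. Cells were plated 10-12 h before compound addition, then incubated 30-36 h at 37C. ONE-Glo luminescence was read; sodium butyrate at 4.5 mM final served as control.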
# NPC1 promoter act: qHTS Assay for NPC1 Promoter Activators; Huh7 NPC1 promoter luciferase reporter, 24 h; Potency, µM (highest dose often 9.22 µM), most hits filed as activators; 2.4% of 320,000 active; further: nearly all actives have a fitted effect of over 60% in size
#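 Stably transfected Huh7 (NPC1 promoter→luciferase), 1500 cells/well in Opti-MEM + 10% FBS, 2 h settle, then compound 24 h at 37 °C. Luminescence after 10 min with Amplite reagent.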
# Hits are given with their value; 0 = inactive; ? = inconclusive; - = no result shown; ! = a repeat was not active; [ ] = dose if it differs, or a comment. Compounds with a hit are over-represented: about 7.3% of the library has one in this group of screens. The call rests on the fitted dose curve; in most records, active means well fitted curve in the direction sought with a large enough effect; inconclusive means small, poorly fitted or top-dose-only effect, or another doubt; inactive means no such curve, though single readings can be large; an effect the other way counts as inactive or inconclusive.
SMILES,Luc counter,ELG1 genotoxic,FLuc counter,Rab9 prom act,SMN2 splice enh,NPC1 promoter act
COc1ccc(/C=C/C(=O)c2ccc(OC)cc2OC)c(OC)c1,-,0,19µM,0,-,0
CCOc1ccc(NC(=O)c2ccccn2)cc1,13µM,?,0.48µM,0.13µM,0.79µM,?
COc1ccc(-n2c(C)cc(/C=C/c3nc(O)c([N+](=O)[O-])c(=O)[nH]3)c2C)cc1,0,0,?,0,0,0
COc1ccccc1OCc1nc(-c2cccc(C)c2)no1,-,-,8.5µM,-,?,-
O=C(CCCN1C(=O)/C(=C/c2ccc(F)cc2)SC1=S)NCCCn1ccnc1,-,0,?,0,-,0
Cc1cccc(OCC(=O)O/N=C(\N)c2ccc(Cl)cc2)c1,0,0,0,0,0,0
O=C(C1=C[C@H](c2ccc(Br)cc2)C[C@H](OCCCCO)O1)N1CCOCC1,-,0,0,0.02µM,-,0.0251µM
Cn1c(O)c(N=NC(=O)c2cc(-c3cccs3)nc3ccccc23)c2ccccc21,0,0,2.7µM,0,0,0
CCc1cc(-c2[nH]ncc2-c2ccc3c(c2)OCO3)c(O)cc1O,0,0,?,0,0,0
CCOC(=O)c1sc(NC(=O)Nc2ccccc2)cc1C,0,?,0.48µM,0.71µM,3.2µM,1.3µM
COc1ccc(NC(=O)c2ccc(NC(=O)c3cccs3)cc2)cc1,-,21µM,0,0,-,0
Cc1cnc(NC(=O)C2CCCO2)s1 (configuration not stated),0,0,0,0,0,0
CN(C)c1oc(/C=C/c2ccccc2)nc1C#N,0,?,17µM,?,13µM,?
CCOc1ccc(NC(=O)CC2C(=O)N(c3cccc(C)c3)C(=O)N2Cc2cccnc2)cc1 (configuration not stated),-,-,0,-,-,-
C=C(C)C(=O)OC,-,-,-,-,0,-
CC(C)c1ccc(OCc2ccc(C(=O)N3CCCC3)o2)cc1,-,?,17µM,2µM,-,?
CCc1nn2c(=O)cc(COC(=O)Cc3ccccc3)nc2s1,-,-,0,-,-,-
CN1CCN(C(=O)c2ccc3c(c2)N(Cc2c(F)cccc2Cl)C(=O)c2ccccc2S3)CC1,-,-,0,-,0,-
O=C(O)c1ccc(Cl)cc1Cl,-,-,-,-,0,-
CN1C(=O)c2ccccc2Sc2ccc(NC(=O)N3CCN(c4ccc(F)cc4)CC3)cc21,-,-,0,-,-,-
Cc1ccc(NC(=O)CNCc2cccs2)c(Br)c1,-,?,27µM,0,-,0
Nc1ccccc1-c1nc2ccccc2s1,0,?,10.7µM,3.98µM,?,?
Cc1ccc2c(Cl)c(C(=O)NC3CC3)sc2c1,-,?,4.8µM,4µM,-,2µM
c1ccc(-c2ccc3[nH]ccc3c2)cc1,-,?,?,0,-,?
CCc1ccc(NC(=O)C2CCCN(S(=O)(=O)c3c(C)noc3/C=C/N(C)C)C2)cc1 (configuration not stated),-,-,0,-,0,-
SMILES,Luc counter,ELG1 genotoxic,FLuc counter,Rab9 prom act,SMN2 splice enh,NPC1 promoter act
CCc1ccccc1NC(=O)c1ncoc1-c1ccco1,-,-,0,-,-,-
Cc1c(NC(=O)COC(=O)c2cc(-c3ccc(-c4ccccc4)cc3)nc3ccccc23)c(=O)n(-c2ccccc2)n1C,0,?,0.85µM,2.5µM,0.63µM,0.63µM
O=C(NCCN1CCOCC1)c1cc(-c2cccs2)on1,0,?,0,?,0,0
O=C(CC(Nc1ccccc1)C(=O)O)c1ccccc1 (configuration not stated),?,?,0.85µM,2.8µM,13µM,3.2µM
Cn1cc(/C=C/C(=O)c2ccccc2)c2ccccc21,-,1.8µM,0.54µM,1.3µM,-,1.6µM
O=C(OCc1nc2ccccc2[nH]1)C12CC3CC(CC(C3)C1)C2,0,0,?,0,0,0
CCN1CCN(C(=O)c2cc(COc3ccc(C(C)=O)cc3OC)on2)CC1,-,?,12µM,3.2µM,-,2.2µM
CCc1ccc(CNC(=O)c2ccc(NC(=O)N3CCCCc4ccccc43)cc2)cc1,-,-,0,-,-,-
CCOC(=O)c1c(C)c(-c2ccccc2)n(CC(=O)NC(CC)Cc2ccccc2)c1C (configuration not stated),-,-,0,-,0,-
Cc1ccc(-n2c(=O)c3sccc3n(Cc3cc(=O)n4cc(Cl)ccc4n3)c2=O)cc1F,0,0,0,0,35µM,0
O=C(COc1ccc(F)cc1Cl)NC1CCCCCC1,-,?,8.49µM,2.24µM,-,3.98µM
O=C(Nc1cccnc1)Nc1ccc(Cl)cc1Cl,0,0,?,0,0,0
CN1N=C(C(=O)N2CCc3c([nH]c4ccccc34)C2c2ccccc2Cl)CCC1=O (configuration not stated),0,?,15µM,5µM,-,0
O=C(Nc1nc2ccccc2s1)c1ccc([N+](=O)[O-])o1,-,0,6.7µM,?,-,?
N/C(=N\OC(=O)c1ccc(Cl)cc1)c1nonc1N,?,0,1.69µM,0,0,0
Cc1cccc(C(=O)Nc2sc(-c3ccccc3)cc2C(=O)O)c1,-,?,11µM,?,-,2.5µM
C=CCNc1nc(-c2ccc([N+](=O)[O-])cc2)cs1,0,20.6µM,3.01µM,3.55µM,?,?
Cc1nn2cc(-c3ccc(Cl)cc3)nc2s1,0,0.52µM,1.2µM,0.32µM,3.5µM,0.32µM
O=C(NCCCn1ccnc1)c1cc(-c2ccncc2)nc2ccccc12,0,0,0,0,0,0
CC(C)N(C)C1CCN(C(=O)Nc2ccc(Cl)cc2)CC1,0,0,0,0,0,0
O=C(CNc1ccccc1Cl)c1ccc(Br)cc1,-,0,17µM,0,-,0
Cc1ccc(C)c(NC(=O)C2CC3CCC2C3)c1 (configuration not stated),-,0,?,0,-,0
